# Laboratory results taken from PubChem BioAssay (NCATS).
# Records with an inconclusive call do not appear. A number with no mark means an inactive call. Calls of active or inactive are those of the source. Calls come from the whole dose curve; as a rule, active = well fitted curve in either direction with a large enough effect (not every such curve was filed as active); inconclusive = small, poorly fitted or top-dose-only effect, or another doubt; inactive = flat fitted curve, though single readings scatter.
# Assay: NFAT Signaling Pathway (AID 444)
# Settings: Jurkat NFAT-bla M1, carbachol, beta-lactamase ratio, 5 h; at 7.69 µM (top of the series) unless noted
# Excerpt: NCGC Assay Overview: The nuclear factor of activated T cells (NFAT) family of transcription factors has been found primarily in most immune system cells and some other non-immune cells. NFAT plays the immunomodulatory role, primarily in T-cell activation and differentiation. NFAT target genes are also involved in the regulation of apoptosis and differentiation in non-immune cell types. The NFAT sequence was engineered to the upstream of the ?-lactamase reporter gene and transfected into Jurkat cells with co-transfection of muscarinic receptor1 [provided by Invitrogen Corp]. When an extracellular stimulus, such as carbachol, binds to the GPCR M1 receptor, it stimulates a signaling cascade that activates NFAT response element and ?-lactamase expression by phosphorylating the NFAT binding protein. This cell based ?-lactamase reporter gene assay can accurately monitor any changes occurring along the NFAT pathway, and can be used for screening small molecule inhibitor or activator upon activation by carbachol EC50 concentration. A small molecular library were screened in a titration series resulting in AC50s (can be either IC50s or EC50s).
# NCGC Assay Protocol Summary: The cells were prepared in RPMI 1640 medium containing 0.1% dialyzed FBS and 25 mM HEPES at 1.6 x 10^6cell/ml. The assay was performed in 1536-well plate format as follows: 5 ul of cell preparation 23 nl of compounds 1ul of carbachol (final concentration 1 uM) Briefly centrifuge the plates and incubate at 37 °C for 5 hours 1 ul of CCF4 dye mixture Incubate the plates at RT for 1 hour Read the plate in EnVision plate reader (Ex= 405nm, and Em1=460nm and Em2=530nm). The %Activity was determined from the ratio of 460nm/530nm. Data normalization and AC50 calculations were accomplished using GeneData software.
# % is set by controls: 0 for no effect and ±100 for the full control effect.
row,SMILES,"activity change, negative = inhibition"
1,O=C1N[C@@]2(CN3CCC2CC3)C(=O)N1CN(Cc1ccccc1)c1ccccc1,6.45%
2,CC(C)CCC1(CCN)C(=O)NC(=O)NC1=O,4.97%
3,C[C@@H]1CC[C@@H]2N(C1)C[C@H]1[C@@](O)([C@H](O)C[C@]3(O)[C@H]4CC[C@H]5[C@]6(O)O[C@]4(C[C@]13O)[C@@]5(C)CC[C@@H]6O)[C@@]2(C)O,4.97%
4,CC(C)[C@@]1(NC(=O)[C@H]2C[C@H]3c4cccc5[nH]cc(c45)C[C@@H]3N(C)C2)O[C@]2(O)[C@H]3CCCN3C(=O)[C@H](Cc3ccccc3)N2C1=O,1.76% [at 38 µM]
5,C[C@]1(O)CC[C@H]2[C@@H]3[C@@H](O)CC4=CC(=O)CC[C@@]4(C)[C@H]3CC[C@]21C,6.38%
6,CC(C)[C@@]1(NC(=O)[C@@H]2C=C3c4cccc5[nH]cc(c45)C[C@@H]3N(C)C2)O[C@]2(O)[C@H]3CCCN3C(=O)[C@H](Cc3ccccc3)N2C1=O,4.28% [at 38 µM]
7,O=P(O)(O)CCP(=O)(O)O,7.15%
8,O=S(=O)(NCCO)c1cc[c]([Sb](=[O])([OH])[OH])cc1,16.2%
9,C[C@@]12Cc3cnc(-c4ccccc4)nc3C[C@@H]1CC[C@@H]1[C@H]3CC[C@@](C)(O)[C@]3(C)CC[C@@H]12,-13.1%
10,CSCC[C@@H](N)P(C)(=O)O,2.01%
11,N[C@@H](Cc1ccccc1)P(=O)(O)O,12.4%
12,O=C(O)/C=C\c1ccc[c]([Sb](=[O])([OH])[OH])c1,12.6%
13,CC(C)c1nccn1Cc1ccc(Cl)cc1Cl,-21%
14,N=C(N)SCc1ccc(Cl)c2ccccc12 (tested in a mixture with another compound),-1.16%
15,C1C[C@@H]2CN(CCCN3CCOCC3)[C@@H](C1)O2,9.72%
16,C[n+]1c(/C=C\c2ccc(O)c3ncccc23)[se]c2ccccc21,-19%
17,O=[As](O)(O)c1ccc2nc3cc([As](=O)(O)O)ccc3nc2c1,20.7%
18,O=C(O)CSCC(=O)O,2.38%
19,C[C@]12CC[C@H](O)CC1=CC[C@@H]1[C@H]2CC[C@]2(C)C(=O)CC[C@H]12,2.55% [at 38 µM]
20,COc1ccc2c3c1O[C@@H]1C(=O)CC[C@@]4(O)[C@@H](C2)N(CC2CC2)CC[C@]314,-9.4% [at 38 µM]

row,SMILES,"activity change, negative = inhibition"
1,C[C@H]1CC[C@@]2(NC1)O[C@@H]1C[C@@H]3[C@@H]4CC=C5C[C@@H](O)CC[C@]5(C)[C@@H]4CC[C@]3(C)[C@H]1[C@@H]2C,24.2%
2,Cc1ccc(O)cc1 (tested in a mixture with another compound),9.05%
3,COc1ccc(C[C@@H]2C(=O)N[C@H](C)C(=O)N(C)[C@@H]3C(=O)N(C)[C@@H](Cc4ccc(O)c(c4)Oc4ccc(cc4)[C@H]3O)C(=O)N[C@@H](C)C(=O)N[C@H](C)C(=O)N2C)cc1,-133% (active)
4,CC[C@H]1CN2CCc3cc(OC)c(OC)cc3[C@H]2C[C@@H]1C[C@H]1NCCc2c1[nH]c1ccc(O)cc21,-128% (active)
5,CO[C@H]1[C@H](O)[C@H](O[C@@H]2[C@H](Oc3cccc4c(O)c5c(=O)oc6ccc(C)c7c(=O)oc(c34)c5c67)O[C@@H](C)[C@H](O)[C@H]2O)O[C@@H](C)[C@@H]1O,10.4%
6,C[C@@H]1O[C@@H](O[C@H]2C[C@@H](O)[C@@]3(CO)[C@H]4[C@H](O)C[C@]5(C)[C@@H](C6=CC(=O)OC6)CC[C@]5(O)[C@H]4CC[C@@]3(O)C2)[C@@H](O)[C@H](O)[C@H]1O,-104% (active)
7,C[N+]1(C)CCc2cc3c(cc2[C@@H]1[C@@H]1OC(=O)c2c1ccc1c2OCO1)OCO3,-11.8% [at 38 µM]
8,NC(N)=NCCN=C(N)N,-0.323%
9,c1ccc2c(c1)Sc1ccccc1N2C[C@H]1CN2CCC1CC2,-73.4% (active)
10,C(=NCCN1CCOCC1)=NC1CCCCC1,12.1%
11,c1nc(N2CC2)c2cnn([C@@H]3CCCCO3)c2n1,7.32%
12,Cc1ccc(C2(c3ccc(C)c(O)c3C)CCN(C)CC2)c(C)c1O,3.1%
13,N[C@H](CCl)C(=O)O,14.9% [at 38 µM]
14,NNc1c(C(N)=O)c2c(N)ncnc2n1[C@@H]1O[C@H](CO)[C@@H](O)[C@@H]1O,6.43%
15,CC(C)[C@@H](Br)C(=O)NCC(=O)O,0.167%
16,C[C@@H]1O[C@H](OC2[C@@H](O)[C@H](O)C(O)[C@H](O)[C@H]2O)[C@@H](N)C[C@@H]1N=C(N)C(=O)O (stereo not given in full),8.22%
17,O=C(O)[C@H](Cc1cnc[nH]1)N1C(=O)c2ccccc2C1=O,7.47%
18,O=C(NCP(=O)(O)O)c1cccnc1,5.87%
19,CC(=O)[C@@H]1CC[C@H]2[C@H]3CC[C@H]4C[C@@H](O)CC[C@]4(C)[C@@H]3CC[C@]12C,-10.3% [at 38 µM]
20,NNc1nncn1N,5.16%
